# Data published in PubChem BioAssay AID1985 (Southern Research Specialized Biocontainment Screening …, 2009).
# The campaign covered roughly 2,300 compounds. About 1,000 (43%) were called active. No rule for the calls is given here. So high a share suggests a set chosen from earlier hits. The list shows a part of the results. Entries that show only a call come without a potency. Potency and affinity values are given separately.
# Test: PhoP regulon inhibitor project modified counter assay, GFP fluorescence readout, dose response (AID 1985)
# Conditions: S. Typhi, 4 h; series mostly up to 150 µM
row,SMILES,outcome
1,CCOc1ccc2nnnn2n1,inactive
2,COc1ccc2c(c1)cc1n2CCN=C1N,inactive
3,CCC(C)(C)NC(=O)COc1ccc(C(=O)c2ccccc2)cc1,inactive
4,COCCCNC(=O)c1cc(OC)c(OC)c(OC)c1,inactive
5,Cc1ccc(OCC(=O)N2CCN(S(C)(=O)=O)CC2)cc1,inactive
6,CCOCCCNC(=O)C(c1ccc(OC)cc1)N(Cc1cccs1)C(=O)c1ccccn1 (stereo not drawn),inactive
7,Cc1oc2nc(SCCCC(=O)NCCCO)nc(N)c2c1C,inactive
8,COc1cc(C(=O)Nc2ccc3c(c2)OCCO3)ccc1OC(C)C,inactive
9,CCCC(C(=O)NCC1CCCO1)N(Cc1ccco1)C(=O)CNS(=O)(=O)c1ccc(F)cc1 (stereo not drawn),inactive
10,O=C1c2ccccc2C(=O)N1CCC(c1ccccc1)c1ccco1 (stereo not drawn),inactive
11,O=c1oc2ccccc2c(O)c1C(c1ccccn1)c1c(O)c2ccccc2oc1=O,inactive
12,O=C(NC(=O)c1ccccc1)OCC1CCCN2CCCCC12 (stereo not drawn),inactive
13,O=C(CC(=O)NCc1ccccc1)NCc1ccccc1,inactive
14,Cc1cc(C)c2nc(/N=C(\N)NC(=O)c3ccccc3)nc(C)c2c1,inactive
15,S=C(Nc1ccccc1Cl)N(Cc1ccccc1)Cc1ccccn1,inactive
16,CC(C)(C)c1ccc(C(=O)NNC(=O)Cc2ccccc2)cc1,inactive
17,O=C(c1cccs1)N1CCN(S(=O)(=O)c2ccccc2)CC1,inactive
18,O=C(CCCc1ccccc1)Nc1cccnc1,inactive
19,Cc1cc(C(=O)Nc2cccnc2)on1,inactive
20,CCOC(=O)c1ccc(NC(=O)c2cc3c(s2)CCC3)cc1,inactive
21,Cc1cc(C)c([C@@H]2C[C@H]3CN(C4CCCC4)C(=O)[C@]34CCCN24)c(-n2cccn2)c1,inactive
22,O=C(CCCOc1ccc(Cl)cc1Cl)NNC(=O)C1CCC1,inactive
23,CC(C)(C)c1ccc(OCCCNC2CCCC2)cc1,inactive
24,CSCCC(NC(=O)c1ccc(Br)cc1)C(=O)O (stereo not drawn),inactive
25,CCOc1ccc(NC(=O)c2ccc(N)cc2)cc1,inactive
26,CCCOc1ccc(C(=O)NNC(=S)NC(=O)c2ccco2)cc1,inactive
27,Cc1ccc(CCNC(=O)C2CCN(S(=O)(=O)N3CCCC3)CC2)cc1,inactive

row,SMILES,outcome
1,O=C1C=C(c2ccc(Cl)cc2)C(=O)N1Nc1ccccc1,inactive
2,CCCn1c(SCc2ccc(Cl)cc2)nc2c1c(=O)[nH]c(=O)n2C,inactive
3,CN1CCCN(C(c2ccccc2)c2ccc(Cl)cc2)CC1 (stereo not drawn),inactive
4,Cc1c(C(=O)Nc2ccncc2)sc2nc(-c3ccc(F)cc3)cn12,inactive
5,COc1cccc(CNc2nn[nH]n2)c1OC,inactive
6,Fc1ccc(NC(=S)NCc2ccccc2Cl)cc1,inactive
7,Clc1ccc(CNCc2cccs2)cc1Cl,inactive
8,COc1ccccc1CNC(=O)COC(=O)CCC(=O)c1cccs1,inactive
9,Fc1ccccc1CSc1ccc(-c2ccco2)nn1,inactive
10,O=C(O)CCSCc1ccccc1F,inactive
11,COc1ccc2[nH]cc(CC(=O)O)c2c1,inactive
12,COc1ccc(C2=NN3C(C2)c2ccccc2OC3c2cccs2)cc1 (stereo not drawn),inactive
13,O=C(O)COc1ccccc1/C=N/NC(=O)c1cccc(S(=O)(=O)N2CCOCC2)c1,inactive
14,O=C(CSc1cccc2cccnc12)Nc1ccc(S(=O)(=O)N2CCOCC2)cc1,inactive
15,Cn1c(-c2ccc(Cl)cc2)cnc1N,inactive
16,O=[N+]([O-])c1ccc(-c2cnc(NO)nc2)cc1,inactive
17,COc1cccc(C(=O)N(CN2CCCC2=O)c2cc(C)on2)c1,inactive
18,N#Cc1ccc(C2=NC(C(F)(F)F)(C(F)(F)F)c3c(n(Cc4ccco4)c(=O)[nH]c3=O)N2)cc1,inactive
19,COc1ccc(NC(=O)C2CCCN(C(=O)NC3CCCCC3)C2)cc1OC (stereo not drawn),inactive
20,CCN1CCN(c2nc3ccccc3nc2C(C#N)S(=O)(=O)c2ccc(C)cc2)CC1 (stereo not drawn),inactive
21,Cc1ccc(S(=O)(=O)NCC(=O)OCN2C(=O)c3ccccc3C2=O)cc1,inactive
22,COc1ccc(-c2cc(=NCC(=O)O)c3ccccc3o2)cc1,inactive
23,CCOC(=O)C(NC(C)=O)(Nc1cccc(F)c1)C(F)(F)F (stereo not drawn),inactive
24,O=C(Nc1cccc(F)c1)NC1CCCCC1,inactive
25,CC(=O)Nc1cccc(NC(=O)Nc2ccc(C)c(Cl)c2)c1,inactive
26,Cc1nc(NC2=NCN(CCCN3CCOCC3)CN2)nc2c(C)cccc12,inactive
